The list is not random: actives were taken first. Their share in the collection is about 5.2%.
SMARCA2 act: SMARCA2 (BRM) function activators, primary screen, cell-based, luminescence, high throughput; activation, % at 9.1 µM; actives 1% (n = 370,000); MG213 cells, MMTV-luciferase reporter, dexamethasone, overnight; AID 652017, 2013; in the data active means activation above about 7.8%
NR3A LBD binder: binders of NR3A ligand-binding domain, primary screen, biophysical, differential scanning fluorimetry, uHTS; AID 1259313, 2017; NR3A LBD differential scanning fluorimetry, Tm shift; 0% = protein alone, 100% = glycine-bound protein; Tm shift relative to glycine control, % at 25 µM; Glutamate receptor ionotropic, NMDA 3A (GRIN3A) ligand-binding domain; actives 2.5% (n = 340,000);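 active means melting temperature shift of at least 10% of the positive control shift, at one fixed dose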
esBAF inh: Bmi1 luciferase reporter increase in mESCs, primary screen, esBAF inhibitor project, mouse ES cells, Bmi1 luciferase knock-in, single point | 24 h; 100% = twice the neutral-well signal | AID 602393, 2012 | reporter increase, % at 12.5 µM | actives 2% (n = 350,000); in the data active means activation above about 40%;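 further: a rise in the Bmi1 reporter signal indicates esBAF inhibition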
SKN-1 block: suppressors of acrylamide-induced Pgst-4::GFP reporter in worms, primary screen, SKN-1 inhibitor project, whole organism, uHTS, GFP/RFP fluorescence ratio, strain VP596; C. elegans VP596 Pgst-4::GFP/RFP ratio, 24 h; inhibition, % at 21.8 µM; actives 0.49% (n = 360,000); AID 624304, 2012;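 active means interference check ratio from 0.5 to 1.5 plus GFP to RFP signal ratio inhibition reaching or exceeding a fixed threshold, cut at about 30% in these data, passing the limit was not always enough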
NadD block: inhibitors of S. aureus NadD, primary screen, biochemical, colorimetric, uHTS; actives 0.78% (n = 360,000); purified NadD enzyme, colorimetric absorbance read-out; AID 602399, 2012; Nicotinate-nucleotide adenylyltransferase NadD (Staphylococcus aureus N315); inhibition, % at 20 µM; in the data active means inhibition above about 26%
Vif inh: HIV Vif self-association inhibitors, primary screen, imaging, HEK293T, single point. actives 0.35% (n = 340,000). inhibition, % at 7.49 µM. HEK293T cells, Vif self-association by quenched fluorescence, 24 h; in the data active means inhibition above about 50%, passing the limit was not always enough
Of the large screens only hits and unclear results are named; the others gave an inactive call.

CC(C)c1ccc(OCc2ccc(C(=O)N(C)C)o2)cc1	esBAF inh 57
CO[C@H](C(=O)N(C)C[C@H]1OCc2ccccc2-c2c(n(C)c3ccccc23)C(=O)N([C@H](C)CO)C[C@@H]1C)c1ccccc1	none (no result: SMARCA2 act, NR3A LBD binder, SKN-1 block, NadD block, Vif inh)
C[C@H]1CCCCO[C@H](CN(C)C(=O)c2ccccc2)[C@@H](C)CN([C@@H](C)CO)C(=O)c2cc(NC(=O)Cc3ccccc3)ccc2O1	none (no result: SMARCA2 act, NR3A LBD binder, SKN-1 block, NadD block, Vif inh)
COCC(=O)N(C)C[C@@H]1Oc2cc(C#Cc3cccnc3)ccc2S(=O)(=O)N([C@@H](C)CO)C[C@H]1C	none (no result: SMARCA2 act, NR3A LBD binder, SKN-1 block, NadD block, Vif inh)
COc1ccc(OCC(=O)Nc2cc3c(cc2C(=O)O)OCCCO3)cc1	Vif inh 52
CC(C)(CC(=O)O)CC(=O)N1CCN(c2nc3ccc(Cl)cc3s2)CC1	none (no result: SMARCA2 act)
CC1=Nc2ccccc2/C1=C/c1c(N)n2c(S(=O)(=O)CC(C)C)nsc2nc1=O	NR3A LBD binder 16.2 (no result: esBAF inh)
C[C@H](CO)N1C[C@H](C)[C@@H](CN(C)C(=O)Nc2ccc(C(F)(F)F)cc2)OCCCC[C@H](C)Oc2ccc(NC(=O)CCC(F)(F)F)cc2C1=O	none (no result: SMARCA2 act, NR3A LBD binder, SKN-1 block, NadD block, Vif inh)
COc1ccc(C2=CSC3=NNC4(CCCCC4)NN23)cc1	none (no result: esBAF inh)
CCCCCNC(=O)c1ccccc1SC	SKN-1 block 34.9
N#CC(=C(O)CN1CCN(c2ccccc2F)CC1)c1nc(-c2ccc(Cl)cc2)cs1	NR3A LBD binder 90
O=C(Nc1cccc(Cl)c1)N1CCc2ccccc2C1	esBAF inh 50
CN(C)c1ccc(N=Nc2ccc(S(N)(=O)=O)cc2)cc1	none
C[C@H](CO)N1C[C@H](C)[C@H](CN(C)C(=O)C2CCCCC2)Oc2ncc(-c3ccncc3)cc2C1=O	none (no result: SMARCA2 act, NR3A LBD binder, SKN-1 block, NadD block, Vif inh)
C=CCNc1nc(N)c(C(=O)c2ccc3c(c2)OCO3)s1	esBAF inh 52.3
Cc1cc2n(n1)SC(Nc1cccc3ccccc13)N2 (centres undefined)	esBAF inh 50.2
CC(=O)c1cccc(NC(=S)NNC(=O)c2ccc(C)c([N+](=O)[O-])c2)c1	none
O=S(=O)(N[C@@H]1CC[C@H](CCn2cc(-c3ccccn3)nn2)O[C@@H]1CO)c1cccc(Cl)c1	none (no result: SMARCA2 act, NR3A LBD binder, SKN-1 block, NadD block, Vif inh)
COC(=O)c1ccc(C(=O)Nc2ccc3nc(-c4cccnc4)[nH]c3c2)cc1	none
Cc1ccc2cc(C#N)c(N3CCCN(S(=O)(=O)c4ccccc4)CC3)nc2c1	none
CC1=Nc2cccc3cccc(c23)N1	none
Nc1ccc2nc(NC(=O)C3CCCCC3)sc2c1	esBAF inh 52
O=C(Nc1ccc(-c2csc(-c3ccccc3)n2)cc1)c1ccccc1	NR3A LBD binder 13.3
CCOc1ccc(OCc2ccc(C(=O)NC(C)(C)C)o2)cc1	none
C[C@@H]1CN([C@H](C)CO)C(=O)Cc2cc(NC(=O)Nc3ccc(F)cc3)ccc2O[C@H]1CN(C)Cc1ccc(Cl)c(Cl)c1	none (no result: SMARCA2 act, NR3A LBD binder, SKN-1 block, NadD block, Vif inh)
COc1ccc(S(=O)(=O)n2ccc(-c3ccc(OCCN(C)c4ccccn4)cc3)n2)cc1	SKN-1 block 45
COc1ccc2oc(C(=O)N(C)Cc3ccc(OC(F)F)cc3)c(C)c2c1	NR3A LBD binder 13
Cc1ccccc1NCC(=O)N/N=C/c1c(C)c(C(=O)c2ccc(Cl)cc2)n2ccccc12	NR3A LBD binder 12 (no result: esBAF inh)
C[C@@H]1CN([C@H](C)CO)C(=O)c2cc(NS(=O)(=O)c3ccccc3)ccc2O[C@@H](C)CCCCO[C@@H]1CN(C)C(=O)c1ccccc1	none (no result: SMARCA2 act, NR3A LBD binder, SKN-1 block, NadD block, Vif inh)
CC(=O)c1ccc(OCc2cc(C(=O)N3CCOCC3)no2)cc1	esBAF inh 61
COc1cc([N+](=O)[O-])ccc1-c1ccc(C(=O)Nc2ccc(NC(C)=O)cc2)o1	none (no result: esBAF inh)
C/C(=C\C(=O)c1ccc(F)cc1)NCc1ccc2c(c1)OCO2	NR3A LBD binder 14
O=C(c1cn(-c2ccc(Cl)c(Cl)c2)nn1)C1CC1	none
Cc1cc(C)nc(-n2nc(C)c(Sc3ccc(F)cc3)c2N)n1	esBAF inh 137
Cc1ccc(C(=O)c2coc3c2C(=O)C(=O)c2ccccc2-3)cc1	esBAF inh 42
CCCNC(=O)N1C[C@@H](C)[C@@H](OC)CN(C)C(=O)c2cc(NC(=O)C3CCC3)ccc2OC[C@@H]1C	none (no result: SMARCA2 act, NR3A LBD binder, SKN-1 block, NadD block, Vif inh)
Cc1ccc(S(=O)(=O)Nc2ccc3c(c2)C(=O)N([C@@H](C)CO)C[C@@H](C)[C@@H](CN(C)S(=O)(=O)c2ccc(F)cc2)O3)cc1	none (no result: SMARCA2 act, NR3A LBD binder, SKN-1 block, NadD block, Vif inh)
COc1ccc(-n2c(C)cc(=O)c3c2CC(C)(C)CC3=O)cc1	SMARCA2 act 7.9 (no result: Vif inh)
Cc1ccc(N=Nc2c(O)n(CN3CCOCC3)c3ccccc23)cc1	esBAF inh 53.8 (no result: SMARCA2 act)
O=C(Nc1ccc(Cl)cc1)c1cc2c(cc1O)[nH]c1ccccc12	NR3A LBD binder 32
COc1ccc(NC(=O)Nc2ccc3c(c2)C(=O)N([C@@H](C)CO)C[C@@H](C)[C@H](CN(C)C)OCCCC[C@H](C)O3)cc1	none (no result: SMARCA2 act, NR3A LBD binder, SKN-1 block, NadD block, Vif inh)
C[C@H]1[C@H](C)CC[C@]2(C(=O)O)CC[C@]3(C)C(=CC[C@@H]4[C@@]5(C)C[C@@H](O)[C@H](O)C(C)(C)[C@@H]5CC[C@]43C)[C@H]12	NadD block 34.7 (no result: SMARCA2 act, Vif inh)
COc1cccc(NC(=O)CN(C)CC(=O)NCC(=O)Nc2ccc(F)cc2)c1	NR3A LBD binder 19
O=C(COC(=O)c1cc(S(=O)(=O)N2CCCC2)ccc1O)Nc1ccc(SC(F)F)cc1	NR3A LBD binder 13
CSc1nc2ccccc2cc1/C=C(\C#N)c1ccc(Cl)c(Cl)c1	NR3A LBD binder 17
O=C(N[C@@H]1C=C[C@@H](CC(=O)N2CCCCC2)O[C@H]1CO)c1ccc2c(c1)OCO2	none (no result: SMARCA2 act, NR3A LBD binder, SKN-1 block, NadD block, Vif inh)
C#CCOCCOCCOCCNc1nc(N2CCN(C(=O)CCCCCCCCCCNC(=O)[C@@H](CCSC)n3cc(CCO)nn3)CC2)nc(N2CCN(C(=O)CCCCCCCCCCNC(=O)[C@H]([C@@H](C)CC)n3cc(CCCCN=C(N)N)nn3)CC2)n1	NadD block 68 (no result: SMARCA2 act)
O=C(O)c1cccc(-n2cccc2/C=C2/NC(=O)N(c3cccc(Cl)c3)C2=O)c1	none (no result: esBAF inh)
O=C(NCc1ccncc1)c1ccc2nc(Cc3ccccc3F)oc2c1	none
Cc1ccc(NC(=O)CSc2nnc3ccccn23)c(Cl)c1	SMARCA2 act 7.9, esBAF inh 66 (no result: NR3A LBD binder, Vif inh)
N#C/C=C/C(=C\Nc1ccc(Cl)cc1)S(=O)(=O)c1ccccc1	none (no result: Vif inh)
CN(C(=O)c1cccc(NC(=O)Cc2ccc(NC(=O)C3CCCN(S(=O)(=O)c4cccc([N+](=O)[O-])c4)C3)cc2)c1)C1CCCCC1 (centres undefined)	NR3A LBD binder 10
O=C(COc1ccc(NC(=O)c2cccs2)cc1)c1ccc(F)cc1	NR3A LBD binder 27.0
CSCC(C)N1CCC(n2nccc2NC(=O)c2ccc3c(c2)OCO3)CC1 (centres undefined)	none
C#CCn1cc(/C=N/NC(=O)c2cc3ccccc3o2)c2ccccc21	NR3A LBD binder 13 (no result: esBAF inh)
C=CCn1c(=O)c(C(=O)Nc2ccccc2C)c(O)c2ccccc21	esBAF inh 61.2
C[C@H](CO)N1C[C@H](C)[C@@H](CN(C)C(=O)Nc2ccc(N3CCCCC3)cc2)OCc2cn(nn2)CCCC1=O	none (no result: SMARCA2 act, NR3A LBD binder, SKN-1 block, NadD block, Vif inh)
